Bioassay records: PubChem, National Center for Advancing Translational Sciences (NCATS)
Compounds with a hit are over-represented: about 6.5% of the library has one in this group of screens.
VACV mCherry inh – inhibitors of vaccinia virus infection (mCherry reporter signal); Potency, µM (titrated, usually from 36.5 µM), inactives show at the highest dose activity change, negative = inhibition, usual class: inhibitors; actives 0.63% (n = 310,000); Vaccinia virus mCherry reporter infection, fluorescence; calls by dose curve; tested in A549 cells; also: potency is read from the fitted curve at half-maximal effect; nearly all actives have a fitted effect of over 35% in size
MARV entry inh – Marburg virus entry inhibition | Marburg virus pseudotyped entry inhibition, cell reporter | Potency, µM (top dose mostly 37.8 µM), inactives show at the highest dose activity change, negative = inhibition, actives largely listed as inhibitors | actives 1.8% (n = 300,000) | AID 540276; calls by dose curve; tested in HEK293 cells; also: potency is read from the fitted curve at half-maximal effect
LASV entry inh – Lassa virus entry inhibition; Lassa virus pseudotype entry inhibition, cell reporter; Potency, µM (series often up to 37.9 µM), without a hit: top-dose activity change, negative = inhibition, hits mostly inhibitors; actives 1.2% (n = 300,000); AID 540256; calls by dose curve; tested in HEK293 cells; also: potency is read from the fitted curve at half-maximal effect; nearly all actives have a fitted effect of over 50% in size
HCMV inh – inhibitors of human cytomegalovirus; HFF cells, HCMV-luciferase reporter, 72 h; hits give low values; activity change, negative = inhibition, % at 57.5 µM; actives 4.5% (n = 410,000); in the data active = activity change below about -60%; inconclusive = no clear call, values can overlap the other calls; inactive = above about -39%
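HFF cells seeded 16 h at 37C, treated with compounds, infected with luciferase-reporter HCMV at MOI 1 PFU/cell; luciferase read at 72 h post infection, normalized to buffer-only and Salinomycin controls.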
VACV Venus inh – vaccinia inhibition (Venus reporter); Vaccinia virus Venus reporter expression, fluorescence; Potency, µM (top dose mostly 36.5 µM), inactives show top-dose activity change, negative = inhibition, actives largely listed as inhibitors; actives 0.46% (n = 330,000); AID 720580; calls by dose curve; tested in A549 cells; also: potency is read from the fitted curve at half-maximal effect; nearly all actives have a fitted effect of over 30% in size
FMDV inh – antivirals against foot and mouth disease virus; Potency, µM (series often up to 57.9 µM), without a hit: top-dose activity change, negative = inhibition, actives largely listed as inhibitors; actives 1.2% (n = 410,000); AID 1159524; FMDV antiviral cell-based qHTS; calls by dose curve; tested in HEK293T cells; also: read-out not given here; potency is read from the fitted curve at half-maximal effect; nearly all actives have a fitted effect of over 45% in size
Active calls of the source: *; i = inactive; ? = inconclusive; . = not tested or not shown; [ ] = dose if it differs, or a comment. % is scaled to controls: 0 for no effect and ±100 for the full control effect.

SMILES | VACV mCherry inh | MARV entry inh | LASV entry inh | HCMV inh | VACV Venus inh | FMDV inh
Oc1ccc(-c2nc3ccccn3c2Nc2ccc3c(c2)OCCO3)cc1 | -13.6% | ? | 17.2%[46.1 µM] | 10.2 | -2.0% | 4.9%
CC(=O)n1cc([C@@H]2C=C(C(=O)N3CCN(Cc4ccccc4)CC3)O[C@H](OCc3ccc(CO)cc3)C2)c2ccccc21 | -22.3% | . | . | -73.9* | ? | ?
Cc1cccc(CNC(=O)CN2CC(C)Sc3ccccc32)c1 (configuration not stated) | -2.4% | . | 6.4%[46.1 µM] | 18.8 | -1.5% | 13.6%
CCC(COC)NC(=O)c1cnn(-c2ncc3c(n2)-c2ccccc2CCC3)c1C (configuration not stated) | -1.9% | . | . | . | -17.0% | -5.9%
COCCn1c(=O)c(-c2ccc(F)cc2)nc2cnc(OC)nc21 | . | . | . | . | . | -24.1%
COc1cc(=O)n2c(c1C(=O)N(C)Cc1nonc1C)CCN(Cc1ccc(F)cc1)CC2 | -13.8% | . | . | . | -8.4% | -8.8%
COc1ncccc1C(=O)NC1CCCc2c1cnn2-c1cc(C)cc(C)c1 (configuration not stated) | -8.9% | ? | -9.7%[46.1 µM] | -61.2* | -2.8% | 6.1%
COC(=O)C1=C(C)N(CCc2cc(OC)c(OC)c(OC)c2)C(=O)NC1c1ccc(Br)cc1 (configuration not stated) | . | 2.2%[14.2 µM] | -3.0%[14.3 µM] | . | . | .
O=C(Cc1ccccc1Cl)NO | -23.4% | . | . | . | -15.9% | .
CCSc1nnc(NC(=O)c2nc(S(=O)(=O)Cc3ccc(F)cc3)ncc2Cl)s1 | -14.3% | 2.5%[46.1 µM] | ? | -102.3* | -6.2% | 8.91µM*
COc1ccccc1NC(=O)C1CCN(S(=O)(=O)c2ccc3[nH]c4c(c3c2)CCCCC4)CC1 | -15.7% | . | -2.9%[46.1 µM] | ? | -9.0% | 1.8%
CC(=O)Nc1ccc(C(=O)N/N=C/c2ccccc2OCc2ccccc2)cc1 | -19.9% | ? | ? | -35.6 | -7.7% | -1.1%
C#CCN(C[C@@H]1[C@@H](OC(=O)NCC2CCCCC2)[C@@H](OC(=O)NCC2CCCCC2)Cn2c(=O)ccc(=O)n21)S(=O)(=O)c1ccc(C)cc1 | ? | . | . | -102.2* | 7.94µM* | 10µM*
COCCNc1nc(NCc2ccc(C)cc2C)c2sccc2n1 | -20.7% | . | . | -36.0 | -12.0% | ?
CCN(CC)c1ccc(/C=N/NC(=O)c2nnn(-c3nonc3N)c2C(C)C)c(O)c1 | 2.51µM* | 2.51µM* | ? | -102.0* | ? | 0.5%
O=C(N/N=C/c1cccs1)c1n[nH]c2c1CCCC2 | ? | ? | 2.24µM* | -85.4* | ? | -23.2%
O=C(CSc1ncn[nH]1)NCCc1ccccc1 | -16.5% | 13.5% | -4.0% | 7.2 | -14.6% | -9.1%
CCOC(=O)c1c(C)[nH]c(C)c1S(=O)(=O)N1CCCC(C(=O)Nc2cccc(C)n2)C1 (configuration not stated) | -10.1% | . | 5.1%[46.1 µM] | -5.9 | -10.7% | 15.8%
Cc1c(Br)cc(C(=O)N2CCN(CCO)CC2)c(C)c1C | . | -6.4% | -9.2% | -101.4* | . | 0.2%
COc1cc(SC)ccc1C(=O)N1CCN(c2ccc(O)cc2)CC1 | . | . | . | -13.7 | . | 42.2%
O=C1/C(=C/c2ccco2)SC(=S)N1C1CCS(=O)(=O)C1 (configuration not stated) | -3.2% | . | . | ? | -9.3% | 0.0%
O=C(Nc1ccc(Br)cc1)c1cc(-c2ccc3c(c2)OCO3)on1 | -8.7% | 13.4%[46.1 µM] | 6.2% | -60.1* | -8.4% | 19.9%
CC(=O)Nc1ccc2nc(-c3ccccc3)cn2c1 | -11.3% | ? | ? | 21.0 | -9.8% | -17.5%
C[C@]12CC[C@H](O)C[C@H]1CC[C@@H]1[C@@H]2CC[C@]2(C)[C@@H](C3=CC(=O)OC3)CC[C@]12O | ? | . | . | -97.0* | 1.12µM* | -16.9%
CCn1cc(Cl)c(C(=O)Nc2ccc3c(c2)OCCO3)n1 | -0.8% | 10µM* | ? | 55.8 | -10.0% | -17.0%
SMILES | VACV mCherry inh | MARV entry inh | LASV entry inh | HCMV inh | VACV Venus inh | FMDV inh
O=C(C1=C[C@@H](c2ccc(Br)cc2)C[C@@H](OCCCCO)O1)N1CCN(Cc2ccccc2)CC1 | ? | . | . | -94.3* | ? | ?
O=c1[nH]cnc2n[nH]nc12 | -28.3% | . | . | . | -18.0% | .
Cc1ccc(CNC(=O)CSc2nc3n[nH]c(C)c3c(=N)n2-c2ccccc2Cl)cc1 | -5.8% | . | 5.3%[46.1 µM] | -3.8 | -2.6% | -3.5%
COc1ccc(CC(=O)Nc2ccc(-c3nnc(-c4ccccc4)o3)cc2)cc1OC | i | 20.4% | 25.1%[14.3 µM] | 19.2 | -5.6% | 42.9%
Cc1cc(C(=O)Nc2ccccc2-c2nc(CNC(=O)c3sc(C)nc3C)c(C)o2)c(C)o1 | -3.3% | . | . | . | 6.2% | 0.6%
COc1ccc(CN2CCN(C(=O)CCC(=O)Nc3nnc(C4CCCCC4)s3)CC2)cc1F | -11.5% | -27.8%[46.1 µM] | -2.6%[46.1 µM] | -73.0* | -18.0% | ?
O=C(CCc1nnc2n(Cc3ccccc3)c(=O)c3ccccc3n12)NCCCN1CCCCC1 | -17.5% | ? | 24.2%[46.1 µM] | -62.0* | -10.6% | 6.2%
COc1ccc(C(C#N)=Cc2ccc(OC)c(OC)c2)cc1 | -17.0% | . | . | -14.6 | -28.0% | 0.0%
CCCc1c(-c2cccc(F)c2)ncn1CCc1ccccc1OC | -16.8% | . | . | -74.2* | -20.9% | ?
COc1cc(CCNC(C)=O)c(C(=O)/C=C/c2cccc(OC)c2OC)cc1OC | . | . | . | . | . | -18.0%
CCC(Sc1nc2ccsc2c(=O)n1Cc1ccc(C(=O)O)cc1)C(=O)Nc1cc(Cl)ccc1C (configuration not stated) | -2.8% | . | . | -94.6* | -5.0% | -6.0%
Cc1nnn(-c2nonc2N)c1C(=O)N/N=C/c1cccc2ccccc12 | i | ? | -3.5% | -65.1* | -6.5% | -3.7%
COc1cccc(Sc2nc(N(C)C)ncc2S(=O)(=O)c2ccc(Cl)cc2)c1 | -21.9% | . | . | . | -19.8% | .
CCCc1cc(=O)oc2c(CN3CCN(C)CC3)c(O)c(Cl)cc12 | . | 30.0% | -2.8% | 14.0 | . | -4.9%
O=S(=O)(c1ccccc1)c1ncc(C(F)(F)F)cc1Cl | -7.8% | ? | ? | -29.6 | -9.7% | 11.2µM*
C=CCn1c(SCC(=O)c2[nH]c(C)c(C(=O)OCC)c2C)nc2scc(-c3ccc(OC)c(OC)c3)c2c1=O | -3.4% | ? | -24.7% | -100.0* | -5.4% | ?
Nc1nc(F)nc2c1ncn2[C@@H]1O[C@H](CO)[C@@H](O)[C@H]1O | 1µM* | . | . | -95.8* | 1.12µM* | ?
Cc1c(C(=O)NCC(C)(C)N2CCOCC2)cnn1-c1ncc2c(n1)-c1ccccc1CC2 | 0.0% | . | . | . | -5.2% | 0.5%
FC(F)(F)c1ccc(N2CCN(c3cc(-c4ccccc4)nc4ncnn34)CC2)nc1 | i | ? | ? | -97.8* | -5.3% | .
COc1cccc(OCc2cc(C(=O)N(Cc3nccn3C)C(C)C)no2)c1 | . | . | . | -26.9 | . | -19.4%
CCC(C)(C)NC(=O)C(c1cccc(OC)c1OC)N(CCC(C)C)C(=O)CCC(=O)Nc1cc(C)on1 (configuration not stated) | . | ? | 5.0% | 0.5 | . | -24.5%
O=c1oc2ccccc2cc1-c1nc2c(s1)CCCC2 | . | ? | 2.91µM* | -20.7 | . | -25.3%
Cc1cc(C(=O)CSc2n[nH]c(N)n2)c(C)n1-c1ccc(F)cc1 | . | ? | -11.3% | ? | . | 20.9%
